We go through 8 molecules from PubChem BioAssay.

Assay [1] in a line: reduced mouse 2C T cell binding to pMHC/ICAM-1 vesicles – MLPCN validation set, flow cytometry, LFA-1/ICAM-1 modulator project, pilot screen (AID 2523;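 active means response below a set limit, under 55% cells CD8-positive and vesicle-bound, and CD8 cells' 90th-percentile brightness under 279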;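 on vesicle binding response: mean PE anti-B7-1 fluorescence of CD8+ cells relative to row control; 100% = QL9-loaded vesicles with DMSO vehicle in the same plate row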). As to conditions: 2C mouse CD8+ T cells, at 7 µM, stronger effect = lower value; double positive events: measured here: CD8+/vesicle+ event percentage. Background: A flow cytometer gives signals particle by particle.
Assay [2] addresses Integrin beta-1 (Homo sapiens) + Integrin alpha-4 (Homo sapiens) (UniProt P13612+P05556). Put plainly: alpha4beta1 integrin LIBS antibody binding reduction – U937 cells, HUTS-21 mAb, flow cytometry, validation set, VLA-4 allosteric modulator project, pilot screen (AID 2674;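 active means inhibition above 50%, about 3 SD of the validation set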;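 further: antibody binding induced by the VLA-4 ligand LDV present at three times its Kd; 0% = LDV ligand with antibody and no compound and 100% = antibody without LDV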). The settings on record: HUTS-21 LIBS mAb binding, at 6.7 µM, stronger effect = higher value, binding induced by LDV ligand.

The nature of assay [3]: calorie-restriction mimetic ROS inhibitors, yeast – validation compound set, pilot screen (AID 2706;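 active means superoxide response below 65% of plate, a cut near 3 SD across the whole screen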;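 further: yeast exposed to compound for one week at 30 degrees C before staining; 100% = mean of all compound wells on the same plate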). As to conditions: S. cerevisiae aging, superoxide DHE fluorescence; at 10 µM, stronger effect = lower value.
Assay [4] addresses Beta-adrenergic receptor kinase 1 (Homo sapiens) (UniProt P25098). Kind of assay: GRK2 binders displacing RNA aptamer, biochemical, validation, human GRK2, bead flow cytometry (AID 488806;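 active means aptamer binding inhibition above 30%, about 3 SD of noise from non-fluorescent compounds; inactive means inhibition at or below 30%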). As to conditions: bead-bound GRK2, FAM-aptamer displacement, at 10 µM, stronger effect = higher value.
For assay [5], the target named is Beta-2 adrenergic receptor (Homo sapiens) (UniProt P07550). Put plainly: agonist-induced loss of surface beta2AR – cell-based, FAP fluorogen, flow cytometry, validation set, pilot screen (AID 504459;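 active means percent response above 42, roughly 3 SD of non-fluorescent test compounds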;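 further: agonist-driven loss of surface beta2AR via internalization measured by FAP dye flow cytometry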). As to conditions: Am2.2-beta2AR cells, at 10 µM, stronger effect = higher value.
Chain of Beta-2 adrenergic receptor (Homo sapiens) (P07550 whole entry, looked up): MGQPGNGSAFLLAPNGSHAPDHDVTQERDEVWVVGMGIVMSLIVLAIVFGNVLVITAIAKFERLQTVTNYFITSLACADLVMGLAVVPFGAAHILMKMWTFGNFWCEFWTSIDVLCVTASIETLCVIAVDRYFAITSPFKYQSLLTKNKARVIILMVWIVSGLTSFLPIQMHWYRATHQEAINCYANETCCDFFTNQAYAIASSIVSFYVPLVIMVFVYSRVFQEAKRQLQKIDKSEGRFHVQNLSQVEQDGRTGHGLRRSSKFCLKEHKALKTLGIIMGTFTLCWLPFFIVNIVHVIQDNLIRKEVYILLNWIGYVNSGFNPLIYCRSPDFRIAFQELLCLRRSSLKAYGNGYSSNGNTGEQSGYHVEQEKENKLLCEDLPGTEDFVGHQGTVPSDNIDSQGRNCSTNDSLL
The target of assay [6] is AP-2 complex subunit beta (Homo sapiens) (UniProt P63010). Put plainly: beta-arrestin/AP2 interaction blockers – biochemical, validation set, GST-AP2 beads, flow cytometry, pilot screen (AID 504541;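 active means inhibition above 54%, about 3 SD of non-fluorescent compounds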;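 further: AP2 carries R879A mutation and is captured from E. coli lysate; bead-bound FITC arrestin peptide fluorescence measuring arrestin peptide binding to AP2; 0% = DMSO wells and 100% = excess unlabeled arrestin peptide control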). The settings on record: FITC arrestin peptide, at 10 µM, stronger effect = higher value, AP2 beta2 appendage fragment, R879A mutant.
Chain of AP-2 complex subunit beta (Homo sapiens) (P63010 whole entry, looked up, the tested form may be a part, one chain of several): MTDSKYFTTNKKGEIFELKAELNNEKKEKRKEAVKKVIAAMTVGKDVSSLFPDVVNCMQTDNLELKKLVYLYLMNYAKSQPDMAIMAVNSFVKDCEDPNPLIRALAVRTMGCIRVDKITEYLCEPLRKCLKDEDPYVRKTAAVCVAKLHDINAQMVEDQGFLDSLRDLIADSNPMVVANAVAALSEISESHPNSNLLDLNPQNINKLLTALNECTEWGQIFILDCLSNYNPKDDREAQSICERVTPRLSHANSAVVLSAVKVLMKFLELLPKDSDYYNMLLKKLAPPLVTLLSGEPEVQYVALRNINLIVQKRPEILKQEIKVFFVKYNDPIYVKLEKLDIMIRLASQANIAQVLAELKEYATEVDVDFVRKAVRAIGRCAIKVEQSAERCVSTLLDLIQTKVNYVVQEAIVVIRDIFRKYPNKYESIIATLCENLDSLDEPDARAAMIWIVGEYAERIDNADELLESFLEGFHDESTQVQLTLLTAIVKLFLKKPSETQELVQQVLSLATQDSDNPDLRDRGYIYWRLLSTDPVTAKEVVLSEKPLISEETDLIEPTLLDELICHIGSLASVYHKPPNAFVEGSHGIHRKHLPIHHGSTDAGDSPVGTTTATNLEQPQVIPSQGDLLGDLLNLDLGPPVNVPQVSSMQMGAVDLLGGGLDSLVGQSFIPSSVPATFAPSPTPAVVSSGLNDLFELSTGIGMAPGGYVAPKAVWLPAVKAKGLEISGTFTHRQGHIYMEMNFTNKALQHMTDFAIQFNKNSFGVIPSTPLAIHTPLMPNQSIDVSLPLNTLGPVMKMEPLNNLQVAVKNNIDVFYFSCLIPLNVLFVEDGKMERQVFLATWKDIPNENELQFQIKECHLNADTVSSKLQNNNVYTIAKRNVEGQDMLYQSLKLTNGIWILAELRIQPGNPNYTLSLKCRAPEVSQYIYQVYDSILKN
A short description of assay [7]: cytosolic pH regulators acting via V-ATPase – S. cerevisiae, pHLuorin, HTS validation (AID 504600; in the data active means response above about 15%;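 further: plate controls were DMSO for no effect and reference compound for full effect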). The settings on record: V-ATPase proton transport, at 10 µM, stronger effect = higher value.
The test system of assay [8] is anti-desmoglein-3 scFv antibody binding to human DSG3. Kind of assay: blockers of pathogenic pemphigus antibody–desmoglein-3 binding – biochemical, validation compound set, bead-based, flow cytometry, pilot screen (AID 588368;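 active means binding below the plate cutoff, the plate median minus 3 SD, with a reading above zero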;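 further: signal is the median channel fluorescence of bead-bound GFP antibody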). The settings on record: Protein G beads, DSG3-Fc, scFv-GFP binding, at 10 µM, stronger effect = lower value.
Assay [9] can be described thus: Nile Red efflux blockade in pump-expressing yeast – validation compound set, multiplex, phenotypic, pilot screen (AID 588506;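 active means efflux inhibition above 0.42, the validation set average plus 4 SD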;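 further: Nile Red retained in cells so higher fluorescence means more efflux inhibition; 0 = negative control wells and 1 = enniatin B 25 µM full block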). As to conditions: S. cerevisiae pump-expressing triplex, Nile Red efflux flow cytometry; at 10 µM; stronger effect = higher value; the pumps come from Candida albicans.
The target in assay [10] is ATP-binding cassette sub-family B member 6 (Homo sapiens) (UniProt Q9NP58). Kind of assay: blockers of ABCB6-driven porphyrin uptake – K562-ABCB6 cells, flow cytometry, validation set, pilot screen (AID 588550;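 active means inhibition above the screen-wide mean plus 3 SD, about 51%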;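 further: 0% = DMSO wells and 100% = benzethonium chloride 70 µM positive control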). The settings on record: K562-ABCB6 porphyrin accumulation, 1 h, at 10 µM, stronger effect = higher value.
Chain of ATP-binding cassette sub-family B member 6 (Homo sapiens) (Q9NP58 whole entry, looked up): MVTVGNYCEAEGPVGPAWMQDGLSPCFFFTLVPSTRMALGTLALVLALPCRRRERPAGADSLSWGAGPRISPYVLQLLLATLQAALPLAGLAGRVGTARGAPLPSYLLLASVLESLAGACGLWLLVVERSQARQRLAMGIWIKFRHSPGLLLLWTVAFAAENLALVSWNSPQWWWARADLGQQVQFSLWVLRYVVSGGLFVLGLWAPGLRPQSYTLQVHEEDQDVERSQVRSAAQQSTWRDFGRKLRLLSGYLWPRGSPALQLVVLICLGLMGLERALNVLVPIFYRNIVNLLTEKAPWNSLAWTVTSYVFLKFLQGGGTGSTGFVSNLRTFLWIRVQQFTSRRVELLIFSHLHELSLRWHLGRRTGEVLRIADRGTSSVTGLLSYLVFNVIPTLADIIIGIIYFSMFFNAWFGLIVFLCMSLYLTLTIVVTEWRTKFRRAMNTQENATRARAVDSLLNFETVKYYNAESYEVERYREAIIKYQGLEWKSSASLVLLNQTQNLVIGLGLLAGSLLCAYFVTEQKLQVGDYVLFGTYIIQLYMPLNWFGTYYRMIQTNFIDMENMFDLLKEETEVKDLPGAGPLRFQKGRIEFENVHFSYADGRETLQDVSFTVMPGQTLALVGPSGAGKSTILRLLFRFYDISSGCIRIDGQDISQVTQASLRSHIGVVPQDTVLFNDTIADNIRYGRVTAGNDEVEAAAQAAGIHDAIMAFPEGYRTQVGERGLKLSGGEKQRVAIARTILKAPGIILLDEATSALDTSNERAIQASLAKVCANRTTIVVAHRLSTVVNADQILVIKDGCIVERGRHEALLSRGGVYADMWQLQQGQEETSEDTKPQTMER
Assay [11] is described as follows: AML differentiation inducers, ER-HoxA9 marrow cells – cell-based, GFP/MAC1 double positive, flow cytometry, validation set, primary screen (AID 588685;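 active means differentiation response of at least 50%, scaled between solvent and reference control, from cells with both markers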;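 further: compound exposure lasts four days before antibody staining and flow analysis; 0% = DMSO wells and 100% = 5 µM fulvestrant positive control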). The settings on record: stronger effect = higher value, normalized: vehicle 0, fulvestrant 100.
Assay [12] in a line: hit retest on RPL19A-GFP reporter strain – cell-based, S. cerevisiae, flow cytometry, cherry picks, mother/daughter gates, confirmation (AID 2270;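 active means GFP response below 50% of the DMSO control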). As to conditions: 3 h, at 10 µM, stronger effect = lower value, 100 = same GFP as DMSO wells.
A short description of assay [13]: yeast TOR pathway reporter LAP4-GFP change – cell-based, cherry picks, flow cytometry, mother/daughter gates, confirmation (AID 2271;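 active means GFP response above 150% of the DMSO control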;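 further: ratio of sample to DMSO plate mean so 100% equals DMSO level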). The settings on record: S. cerevisiae LAP4-GFP strain, 3 h, at 10 µM, stronger effect = higher value, 100 means same as DMSO control.
Assay [14] can be described thus: TOR pathway reporter MEP2-GFP, retest of hits – S. cerevisiae, flow cytometry GFP, cherry picks, confirmation (AID 2272;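 active means GFP response above 150% of the DMSO control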;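 further: ratio of well signal to plate DMSO mean so 100% equals DMSO level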). The settings on record: S. cerevisiae MEP2-GFP strain, 3 h, at 10 µM, stronger effect = higher value.
The nature of assay [15]: yeast AGP1-GFP fluorescence change, single-dose – cell-based, flow cytometry, S. cerevisiae, cherry picks, confirmation (AID 2273).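 Further: median GFP channel fluorescence over the whole cell population gate.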 As to conditions: S. cerevisiae AGP1-GFP strain, 3 h, at 10 µM.
Assay [16] can be described thus: TOR pathway CIT2 reporter hit retest – S. cerevisiae, GFP fusion, cherry picks, mother/daughter gates, confirmation (AID 2274). The settings on record: S. cerevisiae CIT2-GFP strain, flow cytometry, 3 h, at 10 µM, stronger effect = higher value.
The mark [17] stands for this setting: measured here: daughter cell gate.
[18] abbreviates: measured here: mother cell gate.

Calls of active or inactive are those of the source.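 How the source made its calls, unless noted: active means GFP response above 150% of the DMSO level; inconclusive means fewer than 70 events counted for a yeast strain; inactive means the rest.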

Chain of Integrin beta-1 (Homo sapiens) + Integrin alpha-4 (Homo sapiens) (P05556 whole entry, looked up): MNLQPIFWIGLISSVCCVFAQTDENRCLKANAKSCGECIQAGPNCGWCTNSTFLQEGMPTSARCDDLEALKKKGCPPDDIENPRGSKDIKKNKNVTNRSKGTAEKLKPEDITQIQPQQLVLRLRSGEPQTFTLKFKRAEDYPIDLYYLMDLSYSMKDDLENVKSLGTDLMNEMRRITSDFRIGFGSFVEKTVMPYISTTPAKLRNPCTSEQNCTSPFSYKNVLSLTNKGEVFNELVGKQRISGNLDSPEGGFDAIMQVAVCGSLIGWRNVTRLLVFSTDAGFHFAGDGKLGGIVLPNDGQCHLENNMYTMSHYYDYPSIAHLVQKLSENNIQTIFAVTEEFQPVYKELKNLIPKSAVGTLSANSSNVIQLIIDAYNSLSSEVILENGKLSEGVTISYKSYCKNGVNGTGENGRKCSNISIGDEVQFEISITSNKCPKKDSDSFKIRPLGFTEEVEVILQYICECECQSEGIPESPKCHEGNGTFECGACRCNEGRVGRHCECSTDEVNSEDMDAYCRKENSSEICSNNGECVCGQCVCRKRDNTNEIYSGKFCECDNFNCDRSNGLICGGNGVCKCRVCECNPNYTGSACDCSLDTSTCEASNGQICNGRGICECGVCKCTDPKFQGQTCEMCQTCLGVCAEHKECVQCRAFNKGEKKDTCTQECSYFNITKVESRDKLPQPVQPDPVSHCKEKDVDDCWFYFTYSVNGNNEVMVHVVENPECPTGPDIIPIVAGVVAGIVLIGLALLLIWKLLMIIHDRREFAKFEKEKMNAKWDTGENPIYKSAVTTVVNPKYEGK
Chain of Integrin beta-1 (Homo sapiens) + Integrin alpha-4 (Homo sapiens) (P13612 whole entry, looked up): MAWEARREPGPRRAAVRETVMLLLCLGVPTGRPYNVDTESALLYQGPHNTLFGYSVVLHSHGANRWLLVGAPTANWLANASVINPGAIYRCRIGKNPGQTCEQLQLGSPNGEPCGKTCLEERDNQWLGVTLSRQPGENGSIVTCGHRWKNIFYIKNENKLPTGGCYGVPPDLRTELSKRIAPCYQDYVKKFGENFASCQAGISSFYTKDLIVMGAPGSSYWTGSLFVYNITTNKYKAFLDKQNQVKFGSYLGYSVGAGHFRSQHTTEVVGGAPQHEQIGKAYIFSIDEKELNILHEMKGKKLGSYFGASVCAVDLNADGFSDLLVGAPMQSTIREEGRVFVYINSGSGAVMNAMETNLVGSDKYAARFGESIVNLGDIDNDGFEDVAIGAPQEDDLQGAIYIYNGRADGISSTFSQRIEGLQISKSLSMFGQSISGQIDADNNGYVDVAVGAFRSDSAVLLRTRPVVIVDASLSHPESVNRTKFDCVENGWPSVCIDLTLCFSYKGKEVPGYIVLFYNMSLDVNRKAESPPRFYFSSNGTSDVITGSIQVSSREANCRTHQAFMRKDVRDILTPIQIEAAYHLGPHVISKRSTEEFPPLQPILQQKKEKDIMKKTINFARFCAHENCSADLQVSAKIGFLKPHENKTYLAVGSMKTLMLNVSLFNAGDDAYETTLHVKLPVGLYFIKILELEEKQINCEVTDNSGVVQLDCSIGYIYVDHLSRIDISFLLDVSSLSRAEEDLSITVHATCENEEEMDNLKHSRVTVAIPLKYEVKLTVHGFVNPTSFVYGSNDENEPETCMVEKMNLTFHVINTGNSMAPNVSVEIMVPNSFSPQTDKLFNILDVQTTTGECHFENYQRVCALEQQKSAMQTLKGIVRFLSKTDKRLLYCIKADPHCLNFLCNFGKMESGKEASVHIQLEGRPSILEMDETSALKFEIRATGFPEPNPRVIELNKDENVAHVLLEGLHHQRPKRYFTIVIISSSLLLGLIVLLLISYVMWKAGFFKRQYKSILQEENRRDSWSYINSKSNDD
Chain of Beta-adrenergic receptor kinase 1 (Homo sapiens) (P25098 whole entry, looked up): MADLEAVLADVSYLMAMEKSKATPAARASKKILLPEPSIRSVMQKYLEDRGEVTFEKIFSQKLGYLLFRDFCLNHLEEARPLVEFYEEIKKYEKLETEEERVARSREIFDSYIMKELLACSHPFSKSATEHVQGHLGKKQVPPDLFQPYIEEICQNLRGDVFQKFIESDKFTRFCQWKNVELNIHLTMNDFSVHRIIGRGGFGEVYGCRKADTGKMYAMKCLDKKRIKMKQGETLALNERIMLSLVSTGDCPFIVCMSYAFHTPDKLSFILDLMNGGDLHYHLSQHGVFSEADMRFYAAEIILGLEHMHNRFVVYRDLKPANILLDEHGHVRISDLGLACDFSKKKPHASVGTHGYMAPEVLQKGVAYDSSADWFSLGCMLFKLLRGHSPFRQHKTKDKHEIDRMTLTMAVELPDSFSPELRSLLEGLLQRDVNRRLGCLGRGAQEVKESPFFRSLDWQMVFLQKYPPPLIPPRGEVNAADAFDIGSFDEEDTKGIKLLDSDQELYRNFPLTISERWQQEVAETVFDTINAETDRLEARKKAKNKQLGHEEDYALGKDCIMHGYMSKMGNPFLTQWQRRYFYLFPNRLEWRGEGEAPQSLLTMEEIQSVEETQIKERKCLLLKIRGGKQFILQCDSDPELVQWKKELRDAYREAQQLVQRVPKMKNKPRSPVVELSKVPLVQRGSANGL

A word on the inhibition: it is the relative decrease from the control value, in per cent. For `Cc1nnc(SCC(=O)N2CCCC(C(=O)c3ccc(Cl)cc3)C2)o1` (stereo not drawn), the double positive events in assay [1] amounted to 71.9%. In assay [1], the vesicle binding response was 299% (inactive). Moreover, the figures for the inhibition in [2], in assay [6] and in assay [10] were 2.3% (inactive), -3.16% (inactive) and 3% (inactive), respectively. Also, the superoxide response (% of plate) in assay [3] is 95.6% (inactive). In addition, in assay [4], the aptamer binding inhibition was 1% (inactive). Besides, the response in [5] was -7.42% (inactive); in assay [7] it was 2.16% (inactive). Further, the binding (% of control) in assay [8] is 105% (inactive). In assay [9], the efflux inhibition (fraction of control) is 0.3 (inactive). The differentiation response in [11] was -13.6% (inactive).
As to `O=C(O)CSC1CC(=O)N(c2ccc(Cl)cc2)C1=O` (stereo not drawn), the GFP response vs DMSO in assay [12] is 93.1% (inactive); in [14], 108% (inactive). Besides, in [13], the GFP response relative to DMSO is 102% (inactive). The GFP response, % of DMSO in assay [15] was 97.3% (inactive); in [16], 104% (inactive); in [16] (setting [17]), 90.5%.
Turning to `CC(=O)Oc1ccc(C2OC(=O)c3ccccc3N2C(C)=O)cc1` (stereo not drawn), in assay [1], the double positive events was 63.2%. Besides, the vesicle binding response in assay [1] was 146% (inactive). The results for the inhibition in [2], in [6] and in [10] were 19% (inactive), 0.53% (inactive) and 8% (inactive), respectively. Also, in assay [3], the superoxide response (% of plate) was 98.4% (inactive). Besides, the aptamer binding inhibition in [4] is 1% (inactive). The response in [5] is 15.3% (inactive); in assay [7], -2.98% (inactive). The binding (% of control) in assay [8] is 98.1% (inactive). In [9], the efflux inhibition (fraction of control) was 0.03 (inactive). For the same molecule, the differentiation response in [11] is -4.57% (inactive).
With `CCCCNC(=O)c1cc2c(=O)n3cccc(C)c3nc2n(Cc2ccncc2)c1=N`, the GFP response vs DMSO in [12] was 97.2% (inactive); in [14], 102% (inactive). Besides, the GFP response relative to DMSO in assay [13] was 96.5% (inactive). Besides, the GFP response, % of DMSO in assay [15] is 102% (inactive); in [16], 104% (inactive); in assay [16] (setting [17]), 96.4%; in [16] (setting [18]), 95.6%.
Turning to `CC(C)(C)C(=O)NC(=S)NNC(=O)c1sc2ccccc2c1Cl`, the GFP response vs DMSO in assay [12] is 116% (inactive); in assay [14], 122% (inactive). Moreover, the GFP response relative to DMSO in assay [13] is 242% (active). Moreover, the GFP response, % of DMSO in [15] was 137% (inactive); in assay [16] it was 106% (inactive); in assay [16] (setting [17]) it was 90.5%; in assay [16] (setting [18]), 91.5%.
The molecule `C=CCn1c(SCC(=O)NC2CCCCC2)nc2ccccc2c1=O` yielded a double positive events in assay [1] of 57.6%. For the same molecule, in assay [1], the vesicle binding response is 172% (inactive). Also, the inhibition in [2] was 4.27% (inactive); in assay [6], 1.93% (inactive); in assay [10], -4% (inactive). Moreover, the superoxide response (% of plate) in assay [3] was 114% (inactive). Besides, in assay [4], the aptamer binding inhibition is 3% (inactive). The response in [5] was -5.54% (inactive); in [7], 11.4% (inactive). In addition, the binding (% of control) in assay [8] is 99.2% (inactive). For the same molecule, in assay [9], the efflux inhibition (fraction of control) is 0 (inactive). Besides, the differentiation response in assay [11] was -17.7% (inactive).
As for `CC(OC(=O)c1cccs1)C(=O)Nc1nc(-c2ccccc2)cs1` (stereo not drawn), the GFP response vs DMSO in assay [12] was 98.7% (inactive); in [14] it was 99.5% (inactive). In assay [13], the GFP response relative to DMSO was 94.2% (inactive). Also, the GFP response, % of DMSO in assay [15] is 94.9% (inactive); in assay [16] it was 101% (inactive).
`CCn1cc(C(=O)O)c(=O)c2cc(F)c(N3CCNCC3)cc21` showed a double positive events in [1] of 70.1%. For the same molecule, the vesicle binding response in assay [1] is 276% (inactive). Further, the inhibition in [2] is 14.2% (inactive); in assay [6] it was 5.87% (inactive); in assay [10], 2% (inactive). Also, in [3], the superoxide response (% of plate) is 104% (inactive). The aptamer binding inhibition in assay [4] was 2% (inactive). In addition, the response in assay [5] was 29.6% (inactive); in assay [7] it was 7.15% (inactive). Also, the binding (% of control) in assay [8] was 98% (inactive). In assay [9], the efflux inhibition (fraction of control) was 0 (inactive). In addition, in [11], the differentiation response is 10.8% (inactive).
